PKD1 kinase inh – inhibitors of human PKD1 kinase. PKD1 kinase fluorescence polarization assay. inhibition, % (concentration not given with the values). 200,000 compounds, 0.056% hits. AID 797
Target sequence (Q15139 whole entry, looked up): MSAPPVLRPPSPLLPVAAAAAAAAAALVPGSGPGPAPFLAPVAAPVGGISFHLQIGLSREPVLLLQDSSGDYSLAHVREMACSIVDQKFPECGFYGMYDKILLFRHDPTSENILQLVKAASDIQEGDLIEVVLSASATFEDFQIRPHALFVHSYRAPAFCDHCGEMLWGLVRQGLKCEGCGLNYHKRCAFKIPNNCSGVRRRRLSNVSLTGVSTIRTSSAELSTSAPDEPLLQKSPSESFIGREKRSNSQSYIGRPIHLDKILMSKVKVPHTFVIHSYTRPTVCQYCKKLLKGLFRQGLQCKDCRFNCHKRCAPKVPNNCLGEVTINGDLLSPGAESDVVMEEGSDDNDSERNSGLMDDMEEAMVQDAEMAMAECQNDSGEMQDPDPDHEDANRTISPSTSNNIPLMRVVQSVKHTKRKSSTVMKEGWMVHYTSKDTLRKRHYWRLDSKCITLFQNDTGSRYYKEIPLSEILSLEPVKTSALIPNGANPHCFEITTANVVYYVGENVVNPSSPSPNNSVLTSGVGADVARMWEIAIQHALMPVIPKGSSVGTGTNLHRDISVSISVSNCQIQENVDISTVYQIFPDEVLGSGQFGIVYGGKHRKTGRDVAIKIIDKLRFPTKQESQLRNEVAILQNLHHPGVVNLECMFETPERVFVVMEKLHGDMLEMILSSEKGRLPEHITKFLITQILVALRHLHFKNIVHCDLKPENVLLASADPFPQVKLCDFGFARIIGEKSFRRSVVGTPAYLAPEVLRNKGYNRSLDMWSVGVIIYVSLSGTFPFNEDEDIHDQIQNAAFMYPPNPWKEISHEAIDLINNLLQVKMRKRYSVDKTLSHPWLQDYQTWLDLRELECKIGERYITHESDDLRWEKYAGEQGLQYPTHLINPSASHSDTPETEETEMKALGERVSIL
VLA-4 inh – inhibition in a human VLA-4 binding assay; P13612; VLA-4 expressing cells, ligand binding flow cytometry; inhibition, % (about 7 µM as worked out from the volumes in the protocol); 330,000 compounds, 0.2% hits; AID 2557
HDAC3 inhib – human HDAC3 inhibition; inhibition, % at 8.3 µM; O15379; recombinant HDAC3, fluorogenic peptide/trypsin coupled, fluorescence; 320,000 compounds, 0.15% hits; in the data active means inhibition above about 26%, passing the limit was not always enough; inconclusive means no clear call, values can overlap the other calls
Pemphigus Ab inh – human desmoglein-3 autoantibody binding inhibition; P32926; DSG3-coupled beads, scFv-anti-DSG3-GFP binding, flow cytometry; hits give low values; binding (percent of control), % at 10 µM; 310,000 compounds, 0.48% hits; AID 588358;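 active means binding more than 3 SD below its plate's average and above zero; inconclusive means below that plate limit but binding exactly zero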;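 further: hits lower antibody fragment binding to DSG3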
GRK2 inh – inhibitors of human GRK2 displacing RNA aptamer; P25098; bead flow cytometry, FAM-aptamer displacement from GRK2; inhibition of aptamer binding, % at 10 µM; 330,000 compounds, 0.59% hits; AID 488847;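 active means inhibition of aptamer binding above 40%, roughly 3 SD of noise, on plates passing a quality check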;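 further: median bead fluorescence of bound FAM aptamer so fluorescent compounds give negative values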
LANA-H2B inh – blocks KSHV LANA binding to histone H2A/H2B | Q9QR71 | 320,000 compounds, 0.6% hits | inhibition, % (concentration not given with the values) | cell-free LANA-H2A/H2B peptide, fluorescence polarization; in the data active means inhibition mostly above about 10%, no sharp cut-off; inactive means mostly below about 6.7%
Active calls of the source: *; ? = inconclusive; · = not tested or not shown; + = active, no number. Compounds with a hit are over-represented: about 1.8% of the library has one in this group of screens. Unless noted, no stated cut-off is given here; in the data, active means inhibition above about 50%; inactive means the rest.

SMILES	PKD1 kinase inh	VLA-4 inh	HDAC3 inhib	Pemphigus Ab inh	GRK2 inh	LANA-H2B inh
C=CCC[C@@H](Cc1ccc(F)cc1)C(=O)OC[C@@H]1CCCN1C(=O)[C@@H](CC=C)CC(=O)N(CCO)Cc1ccccc1	·	-3	28*	103	6	-8
Cc1cccc(N2C(=O)CN(Cc3cccs3)C2=S)c1	-2	-5	1	·	1	+
CCN(CC)C(=O)C1c2ccccc2Oc2ccccc21	·	-6	-7	178	0	14*
Cc1ccc(C(=O)C2=C(O)C(=O)N(CCN3CCOCC3)C2c2ccccn2)o1 (centres undefined)	1	·	·	·	·	·
O=c1oc(-c2cccs2)nc2c1cnn2-c1ccccc1	9	19	-7	86*	3	1
COc1ccc(C(=O)n2cc(C(=O)c3cc(C)ccc3O)cn2)cc1	0	9	37*	103	0	2
CCOc1ccc(OCC)c(NC(=O)CN2CCN(CC(=O)NC(C)C)CC2)c1	·	-4	2	104	0	14*
Oc1ccc(C=Nc2ccc3ncccc3c2)c(O)c1	-4	3	-13	·	4	-8
CC(=O)CSc1nnc(C(F)(F)F)n1C	·	-5	1	·	1	2
CC(CNC(=O)CCc1nnc(CCC2CCCCC2)o1)c1ccccc1 (centres undefined)	-6	6	3	109	0	-4
CCCCCn1c(CN2CCN(C)CC2)nc2c1c(=O)n(C)c(=O)n2C	0	9	0	107	3	-1
COc1ccc2c(COC(=O)CC3Sc4ccccc4NC3=O)cc(=O)oc2c1 (centres undefined)	3	1	-2	101	2	15*
CC1CCN(S(=O)(=O)c2cc(C(=O)N3CCN(c4ncccn4)CC3)ccc2Br)CC1	-1	6	-9	97	0	4
CCCC1NC(=O)c2cccnc2-n2c1nc1ccc(Cl)cc1c2=O (centres undefined)	·	·	·	94	·	·
COc1ccc(C(=O)n2cnc3ccccc32)cc1	·	-7	33*	154	1	-1
CC[C@@H](C)[C@@H]1CN([C@@H](CN2CCC[C@H]2CN2C(N)=NC[C@H]2CC(C)C)C(C)C)C(=N)N1CCc1ccc(Cl)c(Cl)c1	·	-8	·	117	0	·
C[C@@H]1CN([C@H](C)CO)C(=O)c2cc(NC(=O)Nc3ccc4c(c3)OCO4)ccc2O[C@H]1CN(C)Cc1ccncc1	·	-8	-4	99	2	+
CC(=O)C1=C(C)NC(SCC(N)=O)=C(C#N)C1c1cccs1 (centres undefined)	-4	2	6	84	2	1
Cc1c(N2C(=O)/C(=C3\C(=O)N(CC(=O)O)c4ccccc43)SC2=S)c(=O)n(-c2ccccc2)n1C	·	0	9	101	0	22*
CCOc1ccc(/C=N/OCC(=O)Nc2ccc3c(c2)OCO3)cc1	-7	23	4	98	0	-2
C#C[C@]1(O)CC[C@H]2[C@@H]3CCc4cc(OC)ccc4[C@H]3CC[C@@]21C	-3	-7	4	117	0	-10
CCOc1ccc(-c2c(C(=O)N/N=C/c3ccco3)nnn2-c2nonc2N)cc1	·	12	4	3.4*	1	-3
COc1ccc(-c2nc(CN3CCN(c4ccccc4OC)CC3)c(C)o2)cc1	-14	-10	8	97	0	-5
C/C(=N\OC(=O)c1cccc(C)c1)c1sc(-c2ccccc2)nc1C	-4	-41	-1	-28*	3	3
CCOC(=O)C1CCN(C(=O)Cn2cnc3sc(C)c(S(=O)(=O)N4CCCCC4)c3c2=O)CC1	·	-10	-2	97	4	16*
SMILES	PKD1 kinase inh	VLA-4 inh	HDAC3 inhib	Pemphigus Ab inh	GRK2 inh	LANA-H2B inh
CC(C)(C)N(Cc1ccccc1)C(=O)CN1C(=O)c2ccccc2C1=O	·	-6	-10	100	0	-5
COc1cccc(OC)c1NC(=O)Cn1nc(C)c2ccccc2c1=O	·	5	2	114	2	-1
C=CC[C@H](CC(=O)N(CCO)Cc1ccccc1)C(=O)NC[C@H](OC(=O)[C@@H](CC=C)CC(=O)OC(C)(C)C)c1ccccc1	·	4	31*	104	0	0
Cn1ccnc1Sc1ccc(C(N)=O)cc1[N+](=O)[O-]	-4	-3	10	111	1	86*
COc1ccc(CNC(=O)c2coc(=O)c3ccccc23)cc1	0	-5	3	104	0	0
COCCN(CC(=O)NCc1ccc2c(c1)OCO2)C(=O)CCC(=O)Nc1nccs1	-2	-5	1	93	1	3
Cc1cccc(N(C(=O)c2snc(C(N)=O)c2N)C(C(=O)NCC2CCCO2)c2ccc(N(C)C)cc2)c1C (centres undefined)	·	12	-2	104	99*	-1
